Results on 42 sequences are retold here after paper PMC10726135, “HNF4α isoforms regulate the circadian balance between carbohydrate and lipid metabolism in the liver”.

Over roughly 18,000 sequences, “log2 normalized intensity” has its median near 0.36; the highest 2% begin near 7.3. For the sample, the highest values were picked, then their nearest neighbours and some sequences at random.

The target of this assay is T1, HNF4alpha8 (COS-7 nuclear extract) (Homo sapiens, UniProt P41235-5 1-452).
T1 sequence: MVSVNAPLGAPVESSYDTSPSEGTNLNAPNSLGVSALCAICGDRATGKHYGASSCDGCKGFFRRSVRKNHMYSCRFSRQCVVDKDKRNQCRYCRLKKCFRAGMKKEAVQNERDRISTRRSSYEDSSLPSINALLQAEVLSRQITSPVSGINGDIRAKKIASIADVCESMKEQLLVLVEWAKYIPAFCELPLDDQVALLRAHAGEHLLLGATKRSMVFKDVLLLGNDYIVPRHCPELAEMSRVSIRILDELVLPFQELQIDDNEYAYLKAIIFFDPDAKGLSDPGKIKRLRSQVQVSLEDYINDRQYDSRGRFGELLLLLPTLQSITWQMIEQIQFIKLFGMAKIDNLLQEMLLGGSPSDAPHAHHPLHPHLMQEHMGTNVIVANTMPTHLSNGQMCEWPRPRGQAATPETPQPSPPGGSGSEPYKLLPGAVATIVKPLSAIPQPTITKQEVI
Put plainly: protein-binding microarray; COS-7 nuclear extract on double-stranded Agilent 4x180k PBM; binding buffer, salt, pH and temperature not given in the material; high values mean tight binding. As to conditions: chain copies: 2; label: 3' end of strand 1 on the slide; dsDNA, one strand shown. The method, boiled down:
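Nuclear extracts of COS-7 cells transiently transfected with a human HNF4α isoform were applied to a custom Agilent SurePrint G3 4x180k array bearing ~44,000 double-stranded ~60-nt test sequences, each in quadruplicate. The bound protein was imaged on an Agilent G2565CA scanner at 2-µm resolution. Binding signal is the normalized, background-corrected gProcessedSignal from Agilent software.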
In the case of “ACAGTTCTGATACATTGGACAACTGTACTTGCCTAGGGAGATTAGAGTATCGGTCGA”, the binding signal was 2.21 log2 normalized intensity.

With “AAGAAGAGCTCAGTCACAGCAGTGGACTTTGCCTAGGGAGATTAGAGTATCGGTCGA”, the binding signal amounted to 7.41 log2 normalized intensity. As to “GGGTTTGTTTTTTGCCCTTTGTACCCACACGCCTAGGGAGATTAGAGTATCGGTCGA”, the binding signal was 8.41 log2 normalized intensity. Consider “ATGCCCCATGGTAAGAACTACAGTTGACCTGCCTAGGGAGATTAGAGTATCGGTCGA”, for which the binding signal was found to be 4.71 log2 normalized intensity. With “TCTTTTTAATCAATAATCTTTGCCCTTGAAGCCTAGGGAGATTAGAGTATCGGTCGA”, the binding signal is 3.49 log2 normalized intensity. Take “ACCTTTATCTGATCAGAAATGTTTGGAATTGCCTAGGGAGATTAGAGTATCGGTCGA”: the binding signal amounted to 1.84 log2 normalized intensity. Regarding “CAAATGAATAATCCCCTCCTGGACTTTGGTGCCTAGGGAGATTAGAGTATCGGTCGA”, the binding signal came to 5.55 log2 normalized intensity. With “CCTTCCCTTTCATGTTGAACGTCTTCAGAAGCCTAGGGAGATTAGAGTATCGGTCGA”, the binding signal stood at 1.35 log2 normalized intensity. The result for “CAGCAACACTCTACTACTTGACCTTTGAAAGCCTAGGGAGATTAGAGTATCGGTCGA” reads 6.62 log2 normalized intensity; that for “CTGGACTTTCCTTTGTTGGGAGACTTTTTAGCCTAGGGAGATTAGAGTATCGGTCGA”, 1.45 log2 normalized intensity. The result for “TCCAAAATACGACCTTTGGACAGGGTGACGGCCTAGGGAGATTAGAGTATCGGTCGA” reads 7.56 log2 normalized intensity; that for “AAAAAATGGGCAAAGGACAATAATGAATAAGCCTAGGGAGATTAGAGTATCGGTCGA”, -0.651 log2 normalized intensity; that for “AATACTCTGAGTAAACACAGACTTTGGAATGCCTAGGGAGATTAGAGTATCGGTCGA”, 4.55 log2 normalized intensity. For the sequence “GCTCTCCGTGGACTTTGCCCCCTACAGTTTGCCTAGGGAGATTAGAGTATCGGTCGA”, the binding signal was 10.5 log2 normalized intensity. “GTTCAATGCTTCAGTGAGCCTTGACCTTCAGCCTAGGGAGATTAGAGTATCGGTCGA”: the binding signal was determined as 4.83 log2 normalized intensity.

“AGTAGGCACTATTATCCCCCTATCCCAAGAGCCTAGGGAGATTAGAGTATCGGTCGA”: the binding signal was 4.72 log2 normalized intensity.

For “ATCTCCAGATAAGACTTTGGACTTTGGACCGCCTAGGGAGATTAGAGTATCGGTCGA”, the binding signal is 11.8 log2 normalized intensity.

For “GGAACCAAGAGCAGATTTGTTTGCTCTTTAGCCTAGGGAGATTAGAGTATCGGTCGA”, the binding signal was determined as 0.915 log2 normalized intensity.

With “CCCCCAAGGCATGGGACCTTTGCCCTTCTTGCCTAGGGAGATTAGAGTATCGGTCGA”, the binding signal stood at 6.71 log2 normalized intensity. With “GTGCTTGGACCTGCTCTGTTTTCTTTCGGTGCCTAGGGAGATTAGAGTATCGGTCGA”, the binding signal was determined as 1.24 log2 normalized intensity. The result for “TTTCTGTCCAGAGTTTAAATGACCTCTGCCGCCTAGGGAGATTAGAGTATCGGTCGA” reads 4.72 log2 normalized intensity; that for “TGCCTTATCTGGTTCAAAGGTCATTTCTGCGCCTAGGGAGATTAGAGTATCGGTCGA”, 7.61 log2 normalized intensity; that for “TATGTTAATGGCAGAATCAAAGGTCAAAATGCCTAGGGAGATTAGAGTATCGGTCGA”, 5.17 log2 normalized intensity.

Consider “TAAGGAGCTGAGTCATAGTGGACTTTGCCTGCCTAGGGAGATTAGAGTATCGGTCGA”, for which the binding signal was 7.86 log2 normalized intensity. As for “TCCTTTTGACCACAGTTATCTCCCCAGCTTGCCTAGGGAGATTAGAGTATCGGTCGA”, the binding signal turned out to be 2.38 log2 normalized intensity. Regarding “ATGAACTTTGACCCACCTACATTGATATTCGCCTAGGGAGATTAGAGTATCGGTCGA”, the binding signal was 5.5 log2 normalized intensity.

For the sequence “GTTATCACAGGCTTGGAATGTTTCTGTATCGCCTAGGGAGATTAGAGTATCGGTCGA”, the binding signal was 0.74 log2 normalized intensity.

For the sequence “GATAAAGCAGGTTGTACCTTGACCCAAGAAGCCTAGGGAGATTAGAGTATCGGTCGA”, the binding signal stood at 5.6 log2 normalized intensity.

Take “TTATGCAGACCTTTGCCCTTTGTTTACATAGCCTAGGGAGATTAGAGTATCGGTCGA”: the binding signal came to 5.95 log2 normalized intensity. Take “AGTCTAACTTTGGACTTTTATGTTAAGATCGCCTAGGGAGATTAGAGTATCGGTCGA”: the binding signal came out at 2.93 log2 normalized intensity.

On to “GGATAATGATAAAGAGATTGGACTTTGGCCGCCTAGGGAGATTAGAGTATCGGTCGA”, for which the binding signal came to 9.44 log2 normalized intensity.

On to “TCTTTTGACCTTTGCCTCATTCTTATTGCCGCCTAGGGAGATTAGAGTATCGGTCGA”, for which the binding signal was found to be 5.61 log2 normalized intensity. As to “CTGTGCAAGCCCCTGACCAAGGGTCATGCTGCCTAGGGAGATTAGAGTATCGGTCGA”, the binding signal is 3.96 log2 normalized intensity. With “AAAGATTGCAGCAAGGAATTCAACCCTTGTGCCTAGGGAGATTAGAGTATCGGTCGA”, the binding signal was found to be 2.23 log2 normalized intensity. For the sequence “ATCGCCCTTTGAGGAGGCCTTTCCTGACCCGCCTAGGGAGATTAGAGTATCGGTCGA”, the binding signal is 3.43 log2 normalized intensity. For the sequence “ACCAGACTACCTCTTTAGGCTGGACTCTGAGCCTAGGGAGATTAGAGTATCGGTCGA”, the binding signal was determined as 4.7 log2 normalized intensity. Regarding “GACTTTGAACTTCATGTGTGGTGCAGATTCGCCTAGGGAGATTAGAGTATCGGTCGA”, the binding signal amounted to 2.1 log2 normalized intensity. For the sequence “GAGATGAGGCTCAGACCTGACCTTTGGATTGCCTAGGGAGATTAGAGTATCGGTCGA”, the binding signal turned out to be 8.85 log2 normalized intensity. For the sequence “AGCCGTCTGGTAAATTTCTAACACTCCCCAGCCTAGGGAGATTAGAGTATCGGTCGA”, the binding signal was 2.15 log2 normalized intensity. In the case of “TTTATGACCTTTGACTGCAGAAGATAAGAAGCCTAGGGAGATTAGAGTATCGGTCGA” it was 4.5 log2 normalized intensity; in that of “CCTTTGCCCTCCAAACTGAGAGATTTTTTCGCCTAGGGAGATTAGAGTATCGGTCGA”, 1.05 log2 normalized intensity. In the case of “CCCAGTATGAGCGGCGCTGACCCCGGGAGCGCCTAGGGAGATTAGAGTATCGGTCGA” it was 3.67 log2 normalized intensity.
